Source: PubChem BioAssay (National Center for Advancing Translational Sciences (NCATS))
An excerpt weighted towards active compounds, which were near 0.95% of everything screened.
Texas Red fluor = qHTS Assay for Spectroscopic Profiling in Texas Red Spectral Region; AID 587, 2007; hit rate 0.06% among 59,000; Compound fluorescence, Texas Red channel, 547/618 nm; active compounds read high; max dye-equivalent concentration, M; in the data active means max dye-equivalent concentration above about 10 nM; inconclusive means between about 1.1 nM and that limit
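Spectral interference profiling: each compound concentration's relative fluorescence, read with a 547 nm excitation and 618 nm emission filter pair, was normalized to a per-plate Texas Red standard curve.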
A488 autofl = qHTS Assay for Spectroscopic Profiling in A488 Spectral Region; compound autofluorescence, A488 spectral region, dye equivalency; Compound Type: qHTS ECL - MLSMR; max dye equivalency, M; hit rate 0.1% among 59,000; AID 591, 2007
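Compound autofluorescence was read in 100 mM Tris pH 8.0 after 15 min at room temperature, ex 480 nm/em 540 nm. Intensities were converted to A488 dye-equivalent concentration using an on-plate six-point A488 standard curve.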
Fluorescein fluor = qHTS Assay for Spectroscopic Profiling in Fluorescein Spectral Region. Compound autofluorescence, 480/540 nm, fluorescein-equivalent; active compounds read high. max fluorescein-equivalent concentration, M. hit rate 0.91% among 59,000. AID 593, 2007; in the data active means max fluorescein-equivalent concentration above about 10 nM; inconclusive means between about 1.1 nM and that limit
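Library compounds, added at multiple concentrations to pH 8.0 Tris buffer (100 mM), incubate 15 min at room temperature before CCD imaging at 480 nm excitation and 540 nm emission.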
Resorufin autofl = qHTS Assay for Spectroscopic Profiling in Resorufin Spectral Region. Compound fluorescence, resorufin region 547/598 nm, buffer; active compounds read high. max dye-equivalent concentration, M. hit rate 0.04% among 59,000. AID 588, 2007
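Compounds in 100 mM Tris buffer, pH 8.0, incubated 15 min at room temperature, then read with 547 nm excitation and 598 nm emission filters. Fluorescence was converted to dye-equivalent concentration using an on-plate six-point resorufin standard curve.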
Rhodamine fluor = qHTS Assay for Spectroscopic Profiling in Rhodamine Spectral Region | Rhodamine-region fluorescence, 547/598 nm, Tris buffer; active compounds read high | max dye-equivalent concentration, M | hit rate 0.05% among 59,000 | AID 594, 2007; in the data active means max dye-equivalent concentration above about 11 nM; inconclusive means between about 1.1 nM and that limit
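Intrinsic compound fluorescence, ex 547 / em 598 nm, CCD imager. Tris 100 mM pH 8.0; 15 min RT. Output = rhodamine dye-equivalent concentration at each compound concentration.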
A647 autofl = qHTS Assay for Spectroscopic Profiling in A647 Spectral Region | Compound fluorescence, A647 channel (570/671 nm), Tris buffer | 59,000 tested, under 10 active | max dye-equivalent concentration, M
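Compound fluorescence was measured in 100 mM Tris buffer, pH 8.0, after 15 min at room temperature, using 570 nm excitation and 671 nm emission filters. Signal was normalized to a per-plate Alexa 647 standard curve and expressed as dye-equivalent concentration at each compound concentration.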
A number is an active result. Unless noted, how the calls were made is not given here.

What do the screens show for `Cc1ccc(C2NC(=O)c3c(sc4c3CCN(C)C4)N2)o1` (stereo not drawn)?
Texas Red fluor: inactive; A488 autofl: inactive; Fluorescein fluor: 1.2e-08M; Resorufin autofl: inactive; Rhodamine fluor: inactive; A647 autofl: inactive

Results for C=C1C[C@@]23C[C@]1(O)CC[C@@H]2[C@]12C=C[C@@H](O)[C@@](C)(C(=O)O1)[C@@H]2[C@@H]3C(=O)O ?
Texas Red fluor: inactive; A488 autofl: inactive; Fluorescein fluor: inactive; Resorufin autofl: inactive; Rhodamine fluor: inactive; A647 autofl: inactive

Results for CCOC(=O)c1cnn2c(C(F)(F)F)cc(-c3ccco3)nc12 ?
Texas Red fluor: inactive; A488 autofl: inactive; Fluorescein fluor: inactive; Resorufin autofl: inactive; Rhodamine fluor: inactive; A647 autofl: inactive

Results for CC(C)N1CC=C2C(C#N)=C(N)C(C#N)(C#N)C(c3ccccc3)C2C1 (stereo not drawn) ?
Texas Red fluor: inactive; A488 autofl: inconclusive; Fluorescein fluor: 1.58e-07M; Resorufin autofl: inactive; Rhodamine fluor: inactive; A647 autofl: inactive

Results for O=c1oc2c(CN3CCCCC3)c(O)ccc2cc1-c1nc2ccccc2[nH]1 ?
Texas Red fluor: inactive; A488 autofl: 1.4e-07M; Fluorescein fluor: 2.83e-06M; Resorufin autofl: inactive; Rhodamine fluor: inactive; A647 autofl: inactive

How did O=C1c2cccnc2C(=O)N1Cc1ccc(F)cc1 do in these assays?
Texas Red fluor: inactive; A488 autofl: inconclusive; Fluorescein fluor: 8.18e-08M; Resorufin autofl: inactive; Rhodamine fluor: inactive; A647 autofl: inactive

What do the screens show for `CC(=O)[C@@]1(O)CC[C@@H]2[C@@H]3CCC4=CC(=O)CC[C@@]4(C)[C@H]3CC[C@]21C`?
Texas Red fluor: inconclusive; A488 autofl: inactive; Fluorescein fluor: inactive; Resorufin autofl: inactive; Rhodamine fluor: inactive; A647 autofl: inactive

How did CCCOc1ccc(-c2nnc(-c3ccncc3)o2)cc1 do in these assays?
Texas Red fluor: inactive; A488 autofl: inactive; Fluorescein fluor: inconclusive; Resorufin autofl: inactive; Rhodamine fluor: inactive; A647 autofl: inactive

How did OC[C@@H]1O[C@@H](n2cnc3cncnc32)[C@@H](O)[C@H]1O do in these assays?
Texas Red fluor: inconclusive; A488 autofl: inactive; Fluorescein fluor: inconclusive; Resorufin autofl: inactive; Rhodamine fluor: inactive; A647 autofl: inactive

Results for CC1=CC(=O)c2ccccc2C1=O ?
Texas Red fluor: inactive; A488 autofl: inactive; Fluorescein fluor: inconclusive; Resorufin autofl: inactive; Rhodamine fluor: inactive; A647 autofl: inactive

Results for C=CCn1c(O)c(CN2CCOCC2)c(C)c(C#N)c1=O ?
Texas Red fluor: inconclusive; A488 autofl: inactive; Fluorescein fluor: 1.27e-08M; Resorufin autofl: inactive; Rhodamine fluor: inactive; A647 autofl: inactive

How did O=[n+]1c2c(n([O-])c3cc(F)ccc31)CCCC2 do in these assays?
Texas Red fluor: inactive; A488 autofl: inactive; Fluorescein fluor: inactive; Resorufin autofl: inactive; Rhodamine fluor: inactive; A647 autofl: inactive

How did CCN1C(=O)c2cccc3c(NC(=O)C4CCCCC4)ccc1c23 do in these assays?
Texas Red fluor: inactive; A488 autofl: inactive; Fluorescein fluor: inconclusive; Resorufin autofl: inactive; Rhodamine fluor: inactive; A647 autofl: inactive

Results for C[C@H](O)[C@H](O)[C@@H](O)c1cnc2nc(N)[nH]c(=O)c2n1 ?
Texas Red fluor: inactive; A488 autofl: inactive; Fluorescein fluor: inactive; Resorufin autofl: inactive; Rhodamine fluor: inactive; A647 autofl: inactive

What do the screens show for `CN=Cc1sc2ccccc2c1O`?
Texas Red fluor: inactive; A488 autofl: inactive; Fluorescein fluor: inactive; Resorufin autofl: inactive; Rhodamine fluor: inactive; A647 autofl: inactive

Results for C[C@H]1[C@H](O)[C@@H](C)C=CC=CC=CC=CC=CC=CC=C[C@H](O[C@@H]2O[C@@H](C)[C@H](O)[C@@H](N)[C@@H]2O)C[C@@H]2O[C@](O)(C[C@@H](O)C[C@@H](O)[C@@H](O)CC[C@@H](O)C[C@@H](O)CC(=O)O[C@H]1C)C[C@H](O)[C@H]2C(=O)O ?
Texas Red fluor: inactive; A488 autofl: inactive; Fluorescein fluor: inactive; Resorufin autofl: inactive; Rhodamine fluor: inactive; A647 autofl: inactive
